{"source": "PubChem BioAssay (NCATS)", "note": "Inconclusive results are not listed. Calls of active or inactive are those of the source. Calls follow the shape of the dose curve; as a rule, active = well fitted cell-killing curve with a large enough effect; inconclusive = small, poorly fitted or top-dose-only effect; inactive = flat fitted curve, though single readings scatter. % is scaled to controls: 0 for no effect and ±100 for the full control effect; potency is read from the fitted curve at half-maximal effect.", "data": [{"test": "NCATS anti-infectives library activity on HEK293 viability as a counter-qHTS vs the C. elegans viability qHTS (AID 1745854)", "conditions": "HEK293 viability counter-screen; series mostly up to 41.8 µM; activity change, negative = cytotoxicity: at the top concentration", "text": "Assay Development and Screening Technology Laboratory (ADST)\nNational Center for Advancing Translational Sciences (NCATS), Rockville, MD\nNational Institute of Health (NIH), Bethesda, Maryland\nCaenorhabditis elegans has helped elucidate the evolutionarily conserved genetics underlying pathways and cellular processes implicated in human disease and may be ideally positioned to reveal novel pharmacological properties of exiting drugs. The organism's short life cycle and microscopic size is applicable to the technical requirements of high-throughput screening. Here a quantitative high-throughput screening (qHTS)-based forward chemical biology platform has been developed using C. elegans. 384-well microtiter plate laser scanning cytometry was used in the rapid detection and quantification of the fluorescent protein-encoded phenotype to score worm viability. In a proof-of-concept study, the pharmacological qHTS profile obtained from a library of 643 anti-infective compounds.\n1. Inglese, J., Auld, D. S., Jadhav, A., Johnson, R. L., Simeonov, A., Yasgar, A., Zheng, W., and Austin, C. P. (2006) Quantitative high-throughput screening: A titration-based approach that efficiently identifies biological activities in large chemical libraries, P Natl Acad Sci USA 103, 11473-11478.\n2. Auld, D. S., Johnson, R. L., Zhang, Y. Q., Veith, H., Jadhav, A., Yasgar, A., Simeonov, A., Zheng, W., Martinez, E. D., Westwick, J. K., Austin, C. P., and Inglese, J. (2006) Fluorescent protein-based cellular assays analyzed by laser-scanning microplate cytometry in 1536-well plate format, Method Enzymol 414, 566-589.\n3. Zuck, P., Lao, Z., Skwish, S., Glickman, J. F., Yang, K., Burbaum, J., and Inglese, J. (1999) Ligand-receptor binding measured by laser-scanning imaging, Proc Natl Acad Sci U S A 96, 11122-11127.\nPROTOCOL TABLE (as described by Inglese J, Shamu CE and Guy RK. 2007)\nSEQUENCE No. (e.g., 1, 2, 3, etc.); […] (e.g., C. elegans, Compounds, Incubation, Read, etc.); VALUE and DESCRIPTION.\n1. Compounds. Library compounds and digitonin control added at 25 nL per well to 7 assay ready 1536-well Greiner white/solid bottom high base, TC plates and two DMSO control plates, transferred by Echo acoustic dispenser.\n2. Cells. Seed 1500 HEK293 per well in 6 uL into assay ready Greiner 1536-well plates.\n3. Incubation. Incubate plated cells with compounds at 37C in 5% CO2, 95% RH for 24 hr.\n4. Reagent. Add 4 uL of CellTiter-Glo reagent from Promega per well of Greiner 1536-well plates with BioRAPTR FRD.\n5. Incubation. Incubate treated cells at room temperature for 10 min., protect from light.\n6. Detector. CellTiter-Glo luminescence measured using CCD-based camera (Viewlux) with settings as follows: Exposure, 1 sec; Gain, High; Speed, Slow; Binning, 2X.\nNOTES (numbers refer to Sequence numbers above; values are from representative experiments)\n1. NIH Anti-Infectives library pre-dispensed into 7 assay ready 1536-well Greiner white/solid bottom high base, TC plates with Echo 555 acoustic dispenser. Most compounds dispensed at 10 mM high concentration and plated in 7-pt 1:5 inter-plate titration at 25 nl / well for a final assay concentration range of 41.7 uM - 2.7 nM. Two 1536-well Greiner assay plates of DMSO plated as screening controls to be read at the beginning and the end of the screen. Controls included DMSO vehicle control added at 25 nl/well to each well of column 1 and […] (83.3 uM final assay concentration), and Digitonin titrated 1:2 at 25 nl/ well to column 4 in duplicate for a final assay concentration range of 83.3 uM - 2.5 nM.\n2. HEK293 cells grown for 48 hr in one T175 culture flask in DMEM high glucose media supplemented with 10% FBS and 1% Pen/Strep antibiotic. Cells trypsinized and diluted in 10 ml supplemented media, strained through 40 µm cell strainer, and diluted to a total volume of 40 ml with supplemented media. […]", "values": [{"compound": "C=Cc1c(C)c2cc3nc(cc4[nH]c(cc5nc(cc1[nH]2)C(C)=C5CCC(=O)O)c(CCC(=O)OC)c4C)[C@@]1(C)C3=CC=C(C(=O)OC)[C@H]1C(=O)OC", "activity change, negative = cytotoxicity": "-4.93% (inactive)"}, {"compound": "O=C1c2cccc(O)c2C(=O)c2c(O)cc(CO)cc21", "activity change, negative = cytotoxicity": "-8.07% (inactive)"}, {"compound": "CN(C)c1ccc(C(=O)NCCCCCCC(=O)NO)cc1", "activity change, negative = cytotoxicity": "-1.71% (inactive)"}, {"compound": "CC(C)C[C@H](NC(=O)[C@@H](NC(=O)c1cccc(-c2ccccc2)n1)[C@@H](C)O)B(O)O", "activity change, negative = cytotoxicity": "-8.03% (inactive)"}, {"compound": "CCC(C(=O)O)C1CCC(C)C(C(C)C(O)C(C)C(=O)C(CC)C2OC3(C=CC(O)[C@@]4(CC[C@](C)(C5CC[C@@](O)(CC)C(C)O5)O4)O3)C(C)CC2C)O1", "note": "(some centres undefined)", "activity change, negative = cytotoxicity": "-17.2% [at 0.334 µM] (inactive)"}, {"compound": "C=C(C)[C@@H]1CC[C@]2(C(=O)O)CC[C@]3(C)[C@H](CC[C@@H]4[C@@]5(C)CC[C@H](O)C(C)(C)[C@@H]5CC[C@]43C)[C@@H]12", "activity change, negative = cytotoxicity": "4.37% (inactive)"}, {"compound": "c1ccc(CNc2nc(NCc3ccccc3)c3ccccc3n2)cc1", "Potency": "22.4 µM (active)"}, {"compound": "CCS(=O)(=O)Nc1ccc2[nH]c(O)c(C(=Nc3ccc(CN4CCCCC4)cc3)c3ccccc3)c2c1", "Potency": "2 µM (active)"}, {"compound": "Cc1cc(O)c2c(c1)C(=O)c1cccc(O)c1C2=O", "activity change, negative = cytotoxicity": "-1.85% (inactive)"}, {"compound": "C[C@H](NC(=O)[C@@H](O)c1cc(F)cc(F)c1)C(=O)N[C@@H]1C(=O)N(C)c2ccccc2-c2ccccc21", "activity change, negative = cytotoxicity": "-10.1% (inactive)"}, {"compound": "CCCc1nc(C(C)(C)O)c(C(=O)O)n1Cc1ccc(-c2ccccc2-c2nn[nH]n2)cc1", "activity change, negative = cytotoxicity": "4.85% (inactive)"}, {"compound": "O=c1[nH]c(=O)n([C@H]2C[C@@H](O)[C@@H](CO)O2)cc1C=CBr", "activity change, negative = cytotoxicity": "-7.12% (inactive)"}, {"compound": "Cn1cc(CNCC2CCN(c3ncc(C(=O)NO)cn3)CC2)c2ccccc21", "activity change, negative = cytotoxicity": "-2.45% (inactive)"}, {"compound": "Nc1ccn(C[C@@H](CO)OCP(=O)(O)O)c(=O)n1", "activity change, negative = cytotoxicity": "2.29% [at 8.35 µM] (inactive)"}, {"compound": "Nc1ccc(C(=O)Nc2cccc(-c3nc(N4CCOCC4)c4oc5ncccc5c4n3)c2)cn1", "activity change, negative = cytotoxicity": "-16.2% (inactive)"}, {"compound": "c1cc(CN2CCCNCCNCCCNCC2)ccc1CN1CCCNCCNCCCNCC1", "activity change, negative = cytotoxicity": "-5.24% (inactive)"}, {"compound": "C[C@H](NC(=O)Cc1cc(F)cc(F)c1)C(=O)N[C@H](C(=O)OC(C)(C)C)c1ccccc1", "activity change, negative = cytotoxicity": "-7.25% (inactive)"}, {"compound": "C[C@H](NCc1ccc(OCc2cccc(F)c2)cc1)C(N)=O", "activity change, negative = cytotoxicity": "-13.4% (inactive)"}, {"compound": "CCOC(=O)C=C[C@H](C[C@@H]1CCNC1=O)NC(=O)[C@@H](CC(=O)[C@@H](NC(=O)c1cc(C)on1)C(C)C)Cc1ccc(F)cc1", "activity change, negative = cytotoxicity": "1.77% (inactive)"}]}]}
